Experimental data from PubChem BioAssay (NCI).
About 79,000 compounds went through this panel and 15% of them were active in at least one assay; those are over-represented in the sample as a whole. A number with no mark means an inactive call. The source made the active and inactive calls. Rule as the data show it: active = growth inhibition above about 70%; inactive = the rest.

Key:
[1] = NCI Yeast Anticancer Drug Screen. Data for the rad50 strain (AID 155);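 also: 0% = growth of vehicle-only cultures of the same strain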; details: S. cerevisiae rad50 strain growth inhibition, stronger effect = higher value
How it was run: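 Vehicle-treated cultures provide the reference for the growth inhibition reported for compound-exposed, repair-deficient yeast.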

[2] = NCI Yeast Anticancer Drug Screen. Data for the mec2-1 strain (AID 157); details: S. cerevisiae mec2-1 strain, stronger effect = higher value
How it was run: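 Mutant yeast (mec2-1) grown with compound; growth inhibition relative to vehicle control reported.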

[3] = NCI Yeast Anticancer Drug Screen. Data for the sgs1 mgt1 strain (AID 161);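 also: 0% = growth of cultures given vehicle only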; details: S. cerevisiae sgs1 mgt1 strain, stronger effect = higher value
How it was run: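 Growth of a repair-deficient yeast mutant was monitored after compound treatment and expressed as inhibition relative to vehicle-treated cultures.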

[4] = NCI Yeast Anticancer Drug Screen. Data for the cln2 rad14 strain (AID 165);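 also: 0% = growth equal to vehicle treated cultures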; details: S. cerevisiae cln2 rad14 strain, stronger effect = higher value
How it was run: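 Readout is yeast growth inhibition versus vehicle-treated controls, using a strain with cln2 and rad14 alterations exposed to compound.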

[5] = NCI Yeast Anticancer Drug Screen. Data for the bub3 strain (AID 167); details: S. cerevisiae bub3 mutant strain, stronger effect = higher value
How it was run: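 Mutant yeast screening strain plus compound; vehicle-treated cultures serve as the 0% inhibition reference.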

[6] = NCI Yeast Anticancer Drug Screen. Data for the mlh1 rad18 strain (AID 175); details: S. cerevisiae mlh1 rad18 strain growth inhibition, stronger effect = higher value
How it was run: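 Genetically defined yeast (DNA repair-deficient) exposed to compounds; growth inhibition determined relative to vehicle.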

[7] = at 5.0 µM (retest, dose inferred, filed as 0.5)
[8] = at 50.0 µM (retest, dose inferred, filed as 5.0)

Row | SMILES | growth inhibition [1, 7] | growth inhibition [1, 8] | growth inhibition ([1]; at 50.0 µM) | growth inhibition [2, 7] | growth inhibition [2, 8] | growth inhibition ([2]; at 50.0 µM) | growth inhibition [3, 7] | growth inhibition [3, 8] | growth inhibition ([3]; at 50.0 µM) | growth inhibition [4, 7] | growth inhibition [4, 8] | growth inhibition ([4]; at 50.0 µM) | growth inhibition [5, 7] | growth inhibition [5, 8] | growth inhibition ([5]; at 50.0 µM) | growth inhibition [6, 7] | growth inhibition [6, 8] | growth inhibition ([6]; at 50.0 µM)
1 | O=C(CC(O)(C(F)(F)Cl)C(F)(F)Cl)CC(O)(C(F)(F)Cl)C(F)(F)Cl | 94% (active) | 100% (active) | 99.1% (active) | 97% (active) | 100% (active) | 99.5% (active) | 93% (active) | 99% (active) | 99.5% (active) | 95% (active) | 99% (active) | 99.3% (active) | 91% (active) | 100% (active) | 99.6% (active) | 97% (active) | 100% (active) | 99.2% (active)
2 | Cn1c(=O)c2c(ncn2CCCCOc2ccc3c(c2)[n+]([O-])nc(N)[n+]3[O-])n(C)c1=O | 4% | 38% | 44% | 14% | 23% | 51.9% | 5% | 34% | 69.9% | -23% | 52% | 69% | -8% | 63% | 56.5% | 32% | 82% (active) | 75.8% (active)
3 | Nc1ccc(SC23CC4CC(CC(C4)C2)C3)cc1 | 1% | 74% (active) | 94.1% (active) | 0% | 42% | 94.4% (active) | 9% | 78% (active) | 96% (active) | -69% | 61% | 95.1% (active) | 40% | 33% | 95.7% (active) | 10% | 91% (active) | 89.2% (active)
4 | CCOC(=O)c1cccc(C)c1C(=O)c1ccc(C)cc1C | 3% | 66% | 38.9% | 4% | 79% (active) | 79.3% (active) | 0% | -36% | 47.3% | 6% | -1% | -9.5% | -4% | 24% | 82.8% (active) | -2% | 41% | 59.6%
5 | NNc1cccc(C(F)(F)F)c1 | 19% | 90% (active) | 83.7% (active) | -41% | 54% | 79.5% (active) | -16% | 28% | 88.5% (active) | 13% | 55% | 50.1% | -1% | 97% (active) | 88% (active) | 34% | 93% (active) | 83.5% (active)
6 | Cc1ccccc1NC(=O)CSC(N)=O | 2% | 26% | 82.1% (active) | -1% | 34% | 60.4% | 1% | 36% | 91.8% (active) | 5% | 6% | 55% | 1% | 66% | 87.3% (active) | 0% | 29% | 83% (active)
7 | CN(c1ccc(Cl)cc1)S(=O)(=O)c1cccc([N+](=O)[O-])c1 | -6% | 52% | 42.7% | -13% | 71% (active) | 42.8% | -6% | 62% | 70.8% (active) | 27% | 48% | 48.4% | -28% | 90% (active) | 78% (active) | -11% | 51% | 58.9%
8 | CCC(C)N(C(=O)c1ccccc1)c1ccccc1 (stereo not given) | -1% | -2% | 2.8% | 1% | -1% | 6.15% | 2% | -3% | -7.35% | 0% | 3% | 39.8% | -3% | -1% | -4.45% | -3% | 2% | -3.65%
9 | CCC(=O)C(CCN(CC)CC)(CCN(CC)CC)c1ccccc1 | -1% | -5% | 87.5% (active) | -2% | -4% | 99.3% (active) | -2% | -4% | 42.4% | 3% | -8% | 71% (active) | 1% | -3% | 99.2% (active) | -2% | -7% | 97.8% (active)
10 | NC(=S)N/N=C1\CCCCc2ccccc21 | 5% | 85% (active) | 85.7% (active) | -19% | 83% (active) | 89.5% (active) | 4% | 87% (active) | 83.8% (active) | 13% | 80% (active) | 83.8% (active) | 17% | 88% (active) | 79.1% (active) | 5% | 91% (active) | 84.2% (active)
